Inconclusive results are not listed. Where a call stands in place of a potency, no number is given. A number with no mark means an inactive call. The source made the active and inactive calls. The call rests on the fitted dose curve; in most records, active means well fitted inhibition curve with a large enough effect; inconclusive means small, poorly fitted or top-dose-only effect; inactive means flat fitted curve, though single readings scatter. Where a SMILES comes first, the peptide text is derived from it.

Potency, activity change, negative = cytotoxicity and outcome data for 39 molecules are collected here from PubChem BioAssay (NCATS).

The experiment is described as follows: P-glycoprotein substrates identified in KB-8-5-11 adenocarcinoma cell line, qHTS therapeutic library screen (AID 1346987). Further: nearly all actives have a fitted effect of over 65% in size. Conditions: KB-8-5-11 (P-gp overexpressing) viability, CellTiter-Glo, 72 h; series mostly up to 44.5 µM. Put shortly: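 KB-8-5-11, a colchicine-selected P-gp-overexpressing KB-3-1 subline, was grown without colchicine for the assay. Cells were seeded at 500 cells/well, dosed in concentration-response and incubated 72 h at 37 degree C, 5% CO2. Viability was read by CellTiter-Glo luminescence.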
On the technique in general: Quantitative high-throughput screening tests each substance at several concentrations.
Turning to `C=C1[C@H](OC(C)=O)[C@H]2[C@@H](OC(C)=O)C(C)C[C@]2(OC(C)=O)C(=O)[C@H](C)/C=C/C(C)(C)C(=O)[C@H](OC(=O)C(C)C)[C@H]1OC(C)=O` (some centres undefined), the Potency entry was “inactive”.
Turning to `COc1cc(O)cc(O[C@@H]2O[C@H](CO)[C@@H](O[C@@H]3OC[C@](O)(CO)[C@H]3O)[C@H](O)[C@H]2O)c1OC`, the Potency result was “inactive”.
Turning to `CC(C)CC[C@@H](O)[C@](C)(O)[C@H]1CC[C@@]2(O)C3=CC(=O)[C@@H]4C[C@@H](O)[C@@H](O)C[C@]4(C)[C@H]3CC[C@]12C`, the Potency result was “inactive”.
For `N#CC1C(=O)N=C(c2cc(Cl)ccc2O)C=C1c1cc(OCc2ccccc2)cc(OCc2ccccc2)c1` (centres undefined), the Potency result was “inactive”.
Take `C=C(C)C(O)COc1ccc(CC(=O)O)cc1` (centres undefined): the Potency entry is “inactive”.
For the molecule `C=CCc1ccc(O[C@@H]2O[C@H](CO)[C@@H](O)[C@H](O)[C@H]2O)c(O[C@@H]2O[C@H](CO)[C@@H](O)[C@H](O)[C@H]2O)c1`, the Potency entry is “inactive”.
As to `C[C@H]1CC[C@@]2(OC1)O[C@H]1CC3C4CC[C@H]5C[C@@H](O[C@@H]6O[C@H](CO)[C@H](O[C@@H]7O[C@H](CO)[C@@H](O)[C@H](O[C@@H]8OC[C@@H](O)[C@H](O)[C@H]8O)[C@H]7O[C@@H]7O[C@H](CO)[C@@H](O)[C@H](O)[C@H]7O)[C@H](O)[C@H]6O)[C@H](O)C[C@]5(C)C4=CC(=O)[C@]3(C)[C@H]1[C@@H]2C` (some centres undefined), the activity change, negative = cytotoxicity is 4.95% [at 9.29 µM].
With `CC1=C(CO)C2(C)CCCC(C)(C)C2C(O)C1O` (centres undefined), the Potency result is “inactive”.
For `C=C(C)[C@@H]1CC[C@]2(C(=O)O)CC[C@]3(C)C(CCC4[C@]5(C)C(CC[C@]43C)C(C)(C)[C@@H](O)[C@@H]5C(=O)O)C12` (some centres undefined), the Potency result was “inactive”.
With `CC1(C)CC[C@]2(C(=O)O[C@@H]3O[C@H](CO)[C@@H](O)[C@H](O)[C@H]3O)CC[C@]3(C)C(=CCC4[C@@]5(C)CC[C@H](O[C@@H]6O[C@H](C(=O)O)[C@@H](O[C@@H]7O[C@H](CO)[C@@H](O)[C@H](O)[C@H]7O)[C@H](O)[C@H]6O)C(C)(C)C5CC[C@]43C)C2C1` (some centres undefined), the outcome was “inactive [at 9.29 µM]”.
As to `CSCC1OC(n2cnc3c(N)ncnc32)C(O)C1O` (centres undefined), the Potency result was “inactive”.
On the same count and under the same terms, the value for `CCC(C)/C=C(C)/C=C/C1=CC2=C(Cl)C(=O)C(C)(O)C(=O)C2(O)C(OC)O1` (centres undefined) was “inactive”.
Take `CC(=O)/C=C/C1(O)C(C)(C)CC(O)CC1(C)O` (centres undefined): the Potency result was “inactive”.
Take `OC[C@H]1O[C@@H](OC[C@H]2O[C@@H](OCc3ccccc3)[C@H](O)[C@@H](O)[C@@H]2O)[C@H](O)[C@@H](O)[C@@H]1O`: the Potency result is “inactive”.
As to `COC(=O)C1=CO[C@@H](O[C@@H]2O[C@H](CO)[C@@H](O)[C@H](O)[C@H]2O)[C@H]2[C@@H]1[C@H](O)C[C@]2(C)O`, the Potency result was “inactive”.
With `CC(C)=CCC/C(C)=C/CO[C@@H]1O[C@H](CO[C@@H]2OC[C@](O)(CO)[C@H]2O)[C@@H](O)[C@H](O)[C@H]1O`, the Potency entry is “inactive”.
With `CC(=C\C(C)O)/C=C(\C)C(=O)CC1CC(CC(N)=O)CC(=O)O1` (centres undefined), the Potency entry was “inactive”.
On to `C=CCC1=C[C@]2(OC)[C@H](C)[C@@H](c3ccc(OC)c(OC)c3)O[C@]2(OC)CC1=O`, for which the Potency result was “inactive”.
`O=C(C[C@@H]1C(C(=O)O)=CO[C@@H](O[C@@H]2O[C@H](CO)[C@@H](O)[C@H](O)[C@H]2O)/C1=C\CO)OCCc1ccc(O)cc1`: the Potency result was “inactive”.
`CC1(C)CC[C@]2(C(=O)O[C@@H]3O[C@H](CO[C@@H]4O[C@H](CO[C@@H]5O[C@H](CO)[C@H](O)[C@H](O)[C@H]5O)[C@@H](O)[C@H](O)[C@H]4O)[C@@H](O)[C@H](O[C@@H]4O[C@H](CO)[C@@H](O)[C@H](O)[C@H]4O)[C@H]3O)[C@H](O)C[C@]3(C)C(=CCC4[C@@]5(C)CC[C@H](O[C@@H]6OC[C@@H](O)[C@H](O)[C@H]6O)[C@@](C)(C(=O)O)C5CC[C@]43C)[C@@H]2C1` (some centres undefined): the outcome was “inactive [at 9.29 µM]”.
As to `C[C@H](/C=C/[C@@]1(O)[C@H](C)CC(=O)CC1(C)C)O[C@@H]1O[C@H](CO[C@@H]2OC[C@@H](O)[C@H](O)[C@H]2O)[C@@H](O)[C@H](O)[C@H]1O`, the Potency result is “inactive”.
For the molecule `CC(=O)OC[C@@]12C(=O)C[C@@H](C)[C@]3(C[C@@H](c4ccoc4)OC3=O)[C@H]1CC[C@H](OC(C)=O)[C@]21CO1`, the Potency entry is “inactive”.
Take `COc1cc2nc(=NC(=O)c3cccnc3)n3c(c2cc1OC)NCC3`: the Potency entry was “inactive”.
For the molecule `Cc1occc(=O)c1O[C@@H]1O[C@H](COC(=O)CC(C)(O)CC(=O)O)[C@@H](O)[C@H](O)[C@H]1O` (some centres undefined), the Potency entry is “inactive”.
Same read-out and setting: the value for `CN(C)CC(c1ccc(O)cc1)C1(O)CCCCC1` (centres undefined) was “inactive”; that for `COC(=O)C(CC1(O)c2ccccc2N2C(=O)C(CC(C)C)NC21)n1cnc2ccccc2c1=O` (centres undefined) was “inactive”.
Regarding `Cc1cc(CNC(=O)c2cc(C(=O)NCc3ccc(F)c(C)c3)ncn2)ccc1F`, the Potency result was “inactive”.
`COC(=O)C1=CO[C@@H](O[C@@H]2O[C@H](CO)[C@@H](O)[C@H](O)[C@H]2O)C2C1CC(O)C2C` (some centres undefined): the Potency entry is “inactive”.
Turning to `CC/C=C/C=C/C1(C)OC(CC(CO)OC)=CC1=O` (centres undefined), the Potency entry is “inactive”.
Take `C=CC(C)(O)CC/C=C(\C)C(=O)O[C@@H]1[C@@H](O)[C@H](OC(C)(C=C)CC/C=C(\C)C(=O)O)O[C@H](CO)[C@H]1OC(=O)/C(C)=C/CCC(C)(O)C=C` (some centres undefined): the Potency result is “inactive”.
As for `COC(=O)C(CC1CCCC1)c1ccc(S(C)(=O)=O)cc1` (centres undefined), the Potency entry was “inactive”.
Consider `NC(N)=NCCC[C@H](NC(=O)c1sccc1NS(=O)(=O)c1cccc2nsnc12)C(=O)O`, for which the Potency entry was “inactive”.
`C=C(C(=O)OC)[C@]12O[C@@](C)(CC[C@@]3(O)/C(=C\C)C(=O)O[C@]3(C)C[C@@H]1OC(=O)C(CO)CN1CCCC1C(=O)O)CC2=O` (some centres undefined): the Potency entry is “inactive”.
`CC1(C)[C@@H]2CC=C(CO[C@@H]3O[C@H](CO[C@@H]4OC[C@H](O)[C@H](O)[C@H]4O)[C@@H](O)[C@H](O)[C@H]3O)[C@H]1C2`: the Potency result was “inactive”.
Same read-out and setting: the value for `CC(C)NC(=O)c1ccc(C#Cc2ccncc2)cn1` was “inactive”.
Still for that read-out and setting: the value for `CC1CCC2(C(=O)O)CCC3(C)C(=CCC4C5(C)C[C@@H](O)[C@@H](O)C(C)(CO)C5CCC43C)C2C1(C)O` (some centres undefined) was “inactive”.
As for `O=C(O)C(Cc1ccccc1)NC(=O)C1CCCN1` (stereo not drawn) (H-Pro-Phe-OH; configuration not given here), the Potency entry was “inactive”.
The same measure, in the same setting: the value for `CC1CCC2(C(=O)OC3OC(CO)C(O)C(O)C3O)CCC3(C)C(=CCC4C5(C)CCC(O)C(C)(CO)C5CCC43C)C2C1(C)O` (centres undefined) was “inactive”.
In the case of `Cc1onc(-c2c(Cl)cccc2Cl)c1CC(=O)NCc1ccc(OCC(F)(F)F)nc1`, the Potency entry was “inactive”.
